Laboratory results reported in PubChem BioAssay AID1479144 (National Center for Advancing Translational Sciences (NCATS), 2020).
Records with an inconclusive call do not appear. Activity calls are given as the source filed them. The call rests on the fitted dose curve.

Assay: Confirmatory qHTS for Vero E6 cytotoxicity: counterscreen for inhibitors of SARS-S pseudo-typed particle cell entry
Conditions: cell viability; series mostly up to 57.1 µM; activity change, negative = cytotoxicity: at the top concentration

Row | Compound | activity change, negative = cytotoxicity | Potency
1 | COc1cc2nccc(Oc3ccc(NC(=O)NC4CC4)c(Cl)c3)c2cc1C(N)=O | 3.84% (inactive) | –
2 | COc1c(OCCCN2CCOCC2)ccc2c3n(c(=NC(=O)c4cnc(N)nc4)nc12)CCN3 | -8.49% [at 11.2 µM] (inactive) | –
3 | Nc1ccn([C@@H]2O[C@H](CO)[C@@H](O)C2(F)F)c(=O)n1 | 0% (inactive) | –
4 | C[n+]1c2cc(N)ccc2cc2ccc(N)cc21 (tested in a mixture with another compound) | – | 10.8 µM (active)
5 | CC(C)C[C@H](NC(=O)[C@H](CCc1ccccc1)NC(=O)CN1CCOCC1)C(=O)N[C@@H](Cc1ccccc1)C(=O)N[C@@H](CC(C)C)C(=O)[C@@]1(C)CO1 | – | 0.681 µM (active)
6 | Cc1cc(-n2c(=O)[nH]c(=O)n(C)c2=O)ccc1Oc1ccc(S(=O)(=O)C(F)(F)F)cc1 | -23.2% (inactive) | –
7 | N=C(N)c1ccc(OCCCCCOc2ccc(C(=N)N)cc2)cc1 | – | 21.5 µM (active)
8 | CC(=O)N1CCN(c2ccc(OC[C@H]3CO[C@](Cn4ccnc4)(c4ccc(Cl)cc4Cl)O3)cc2)CC1 | -20.5% (inactive) | –
9 | CNCCCC12CCC(c3ccccc31)c1ccccc12 | -14.6% (inactive) | –
10 | CN1CCC(=C2c3ccccc3C=Cc3ccccc32)CC1 | 0% (inactive) | –
11 | COc1cc(NS(C)(=O)=O)ccc1Nc1c2ccccc2nc2ccccc12 | – | 12.1 µM (active)
12 | O=C1CCc2ccc(OCCCCN3CCN(c4cccc(Cl)c4Cl)CC3)cc2N1 | -1.16% (inactive) | –
13 | Cc1c(N)nc(C(CC(N)=O)NCC(N)C(N)=O)nc1C(=O)NC(C(=O)NC(C)C(O)C(C)C(=O)NC(C(=O)NCCc1nc(-c2nc(C(=O)NCCCN[C@@H](C)c3ccccc3)cs2)cs1)C(C)O)C(O[C@@H]1O[C@@H](CO)[C@@H](O)[C@H](O)[C@@H]1O[C@H]1O[C@H](CO)[C@@H](O)[C@H](OC(N)=O)[C@@H]1O)c1cnc[nH]1 (some centres not stated) | 0% (inactive) | –
14 | CCCN1C[C@H](C)[C@@H](O)[C@](C)(O)[C@@H](CC)OC(=O)[C@H](C)[C@@H](O[C@H]2C[C@@](C)(OC)[C@@H](O)[C@H](C)O2)C(C)[C@@H](O[C@@H]2O[C@H](C)C[C@H](N(C)C)[C@H]2O)[C@](C)(O)C[C@H]1C (some centres not stated) | -15.3% (inactive) | –
15 | CN1CC[C@H](CN2c3ccccc3Sc3ccccc32)C1 | -9.59% (inactive) | –
16 | CCCCCCNC(=O)n1cc(F)c(=O)[nH]c1=O | 0% (inactive) | –

Row | Compound | activity change, negative = cytotoxicity | Potency
17 | Cc1cn([C@H]2C[C@H](N=[N+]=[N-])[C@@H](CO)O2)c(=O)[nH]c1=O | -4.49% (inactive) | –
18 | COc1cc([C@@H]2c3cc4c(cc3C(O[C@@H]3O[C@@H]5CO[C@@H](c6cccs6)OC5[C@H](O)[C@H]3O)C3COC(=O)[C@@H]32)OCO4)cc(OC)c1O (some centres not stated) | – | 24.1 µM (active)
19 | CCCCN=C(N)N=C(N)N | 0% (inactive) | –
20 | CC[C@@]1(O)C(=O)OCc2c1cc1n(c2=O)Cc2c-1nc1ccccc1c2/C=N/OC(C)(C)C | – | 17.1 µM (active)
21 | CCCCCCCCCCCCCC[n+]1ccc(C)cc1 | – | 4.29 µM (active)
22 | CCn1cc(C(=O)O)c(=O)c2cc(F)c(N3CCNC(C)C3)c(F)c21 (configuration not stated) | -17.7% (inactive) | –
23 | C[C@H]1[C@H](OC(=O)CCC(=O)O)O[C@@H]2O[C@@]3(C)CC[C@H]4[C@H](C)CC[C@@H]1[C@@]24OO3 | -12.5% (inactive) | –
24 | O=c1[nH]c(=O)n([C@H]2C[C@H](O)[C@@H](CO)O2)cc1C(F)(F)F | -5.43% (inactive) | –
25 | CC[C@H](C)C(=O)O[C@H]1C[C@@H](C)C=C2C=C[C@H](C)[C@H](CC[C@@H]3C[C@@H](O)CC(=O)O3)[C@H]21 | – | 9.61 µM (active)
26 | CN1CCC(=C2c3ccccc3CCc3sccc32)CC1 | 1.55% (inactive) | –
27 | COc1ccc(Cc2nccc3cc(OC)c(OC)cc23)cc1OC | -9.35% (inactive) | –
28 | COc1cccc2c1C(=O)c1c(O)c3c(c(O)c1C2=O)C[C@@](O)(C(C)=O)C[C@@H]3O[C@H]1C[C@H](N)[C@H](O)[C@H](C)O1 | – | 13.6 µM (active)
29 | CC(CN(C)C)CN1c2ccccc2CCc2ccccc21 (configuration not stated) | -18.4% (inactive) | –
30 | Oc1c(Cl)cc(Cl)c(Cl)c1Cc1c(O)c(Cl)cc(Cl)c1Cl | – | 4.82 µM (active)
31 | CCCCc1oc2ccccc2c1C(=O)c1cc(I)c(OCCN(CC)CC)c(I)c1 | 0% (inactive) | –
32 | O=C(Nc1ccc([N+](=O)[O-])cc1Cl)c1cc(Cl)ccc1O | – | 0.857 µM (active)
